AHR act = AHR activators, primary screen, cell-based, luminescence, luciferase reporter, human; Aryl hydrocarbon receptor (Homo sapiens), P35869; AHR-responsive luciferase reporter cells; activation, % at 5 µM; hit rate 2.5% among 320,000; in the data active = activation above about 47%
Target sequence (P35869 whole entry, looked up): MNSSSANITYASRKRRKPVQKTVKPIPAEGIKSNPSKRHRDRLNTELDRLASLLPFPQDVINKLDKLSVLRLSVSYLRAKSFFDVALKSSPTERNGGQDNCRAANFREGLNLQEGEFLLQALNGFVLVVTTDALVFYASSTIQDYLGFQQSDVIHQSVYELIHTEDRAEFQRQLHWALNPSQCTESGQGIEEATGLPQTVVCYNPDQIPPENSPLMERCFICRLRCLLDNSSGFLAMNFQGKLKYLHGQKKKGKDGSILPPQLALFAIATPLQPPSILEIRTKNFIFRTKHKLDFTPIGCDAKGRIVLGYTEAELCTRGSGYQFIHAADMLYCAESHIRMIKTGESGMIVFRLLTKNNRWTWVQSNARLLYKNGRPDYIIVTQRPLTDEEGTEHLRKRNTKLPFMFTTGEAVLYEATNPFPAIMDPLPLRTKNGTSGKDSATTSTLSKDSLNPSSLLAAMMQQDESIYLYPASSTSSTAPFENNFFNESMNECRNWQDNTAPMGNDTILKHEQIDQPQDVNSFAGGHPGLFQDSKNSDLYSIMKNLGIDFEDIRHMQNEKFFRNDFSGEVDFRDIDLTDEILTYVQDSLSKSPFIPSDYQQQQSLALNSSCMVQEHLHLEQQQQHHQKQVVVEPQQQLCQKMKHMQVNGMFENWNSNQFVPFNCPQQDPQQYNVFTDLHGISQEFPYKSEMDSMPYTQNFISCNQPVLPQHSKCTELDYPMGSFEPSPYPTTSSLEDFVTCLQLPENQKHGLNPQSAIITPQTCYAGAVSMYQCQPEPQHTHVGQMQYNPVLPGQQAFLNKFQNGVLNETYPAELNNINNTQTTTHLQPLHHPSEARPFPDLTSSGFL
DAX1 inh = DAX1 (NR0B1) inhibitors, primary screen, cell-based, HEK293, Gal4-DAX1, luciferase luminescence; Nuclear receptor subfamily 0 group B member 1 (Homo sapiens), P51843; HEK293 Gal4-DAX1 luciferase reporter; inhibition, % at 6.75 µM; hit rate 0.99% among 340,000;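 active = inhibition above the mean over all tested compounds plus 3 SD, cut at about 4.2% in these data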;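 note: inhibition shows as a rise in luminescence from relieved DAX1 repression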
HSP90 inh = HSP90 inhibitors, primary screen, cell lysate, luminescence. Heat shock protein HSP 90 (rabbit reticulocyte lysate; luciferase refolding). Rabbit reticulocyte lysate, luciferase refolding luminescence, 3 h. inhibition, % at 5.6 µM. hit rate 0.91% among 290,000;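 active = inhibition above the screen-wide mean plus 3 SD, computed separately per campaign, cut at about 16% in these data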;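 note: inhibitors lower the luminescence because luciferase stays unfolded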
FXN GAA850 act = FXN promoter activators, primary screen, cell-based, luciferase luminescence, HEK293 lucGAA850. HEK293 lucGAA850 FXN promoter luciferase reporter, 24 h; percent of 10 µM SAHA response. activation, % at 6 µM. hit rate 0.56% among 360,000. AID 540364, 2011;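 active = activation above the average of all compounds screened plus 3 SD, cutoff fixed separately per campaign, cut at about 7.5% in these data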
HSF-1 act = HSF-1 activators, primary screen, NIH3T3-HGL cells, MG132 stress, luminescence, single point. NIH3T3-HGL HSF-1 luciferase reporter, 8 h; 100% = twice DMSO control signal. activation, % at 9 µM. hit rate 1.7% among 300,000;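 active = mean replicate activation of at least 50% with a set share of replicates each reaching 50%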
HSF1 inhib = HSF1 inhibitors in luciferase reporter cells, primary screen, cell-based, NIH3T3, luminescence; NIH3T3-HGL HSE-luciferase, MG132-induced, luminescence 8 h; stronger effect = lower value; activity change, negative = inhibition, % at 7.5 µM (by protocol); hit rate 0.77% among 300,000;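 active = more than half of replicate wells show activity change below -50%, luminescence cut by over half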;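 note: luciferase reports HSF-1 transcriptional activity via heat shock element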
Each line names hits and unclear results; the compound was inactive in the other large screens. In the library only some 5.9% were active in any assay of this set; here they are far more common.

COc1ccc2nc(Nc3ccccc3)sc2c1	HSF-1 act 68
Cc1ccc(C(=O)NC2CCN(CC(=O)NCc3cccs3)CC2)cc1	none
O=C(O)/C=C/C(=O)Nc1nccs1	none
O=C(/C=C\c1ccco1)Nc1ccc(N2CCN(C(=O)c3ccccc3)CC2)cc1	HSF-1 act 66
COc1cccc(/C=N/Nc2ccc(Cl)nn2)c1OC	DAX1 inh 5.6 (no result: HSP90 inh)
O=C(Cc1cccs1)N/N=C/C=C\c1ccco1	HSF-1 act 92
COc1ccc(-c2cc(C(=O)Nc3cccnc3)c3ccccc3n2)cc1OC	AHR act 67
COC(=O)CCS(=O)(=O)c1nc(-c2ccccc2)cc(C(F)(F)F)n1	HSF1 inhib -94.1
N#CCCn1[nH]c(-c2ccccc2)cc1=O	HSP90 inh 31
Cc1cccc([C@@H]2[C@@H]3C(=O)N(Cc4ccccc4)C(=O)[C@@H]3[C@]3(CC(C)C)C(=O)N(c4cccc(Br)c4)C(=O)N23)c1	none
CCc1ccc(C(=O)NCc2cnn(C)c2)s1	none
COC(=O)C1=CN(Cc2ccc(OC)c(OC)c2)C=C(C(=O)OC)C1c1ccccc1F	HSF1 inhib -55 (no result: AHR act)
O=[N+]([O-])c1ccc(N2CCN(Cc3ccccc3)CC2)c2c1no[n+]2[O-]	none (no result: AHR act, HSP90 inh, HSF-1 act, HSF1 inhib)
O=C(CN1CCOCC1)Nc1nc2ccc(F)cc2s1	none
Cc1c(C(=O)Oc2ccc(-c3cnc4ccccc4n3)cc2)cccc1[N+](=O)[O-]	none
O=[N+]([O-])c1ccc2c([N+](=O)[O-])ccc3c2c1CC3	none (no result: AHR act, HSP90 inh, HSF-1 act, HSF1 inhib)
COc1cc2c(cc1NC(=O)C(C)OC(=O)c1ccc(S(=O)(=O)Nc3ccccc3Cl)cc1)oc1ccccc12 (stereo unspecified)	AHR act 78.2
COc1ccc(/C=N/n2c(-c3cc(C)[nH]n3)n[nH]c2=S)cc1OC	HSF1 inhib -74 (no result: DAX1 inh)
Cc1cc(NC(=O)C2CC(=O)N(c3ccc(Cl)cc3)C2)no1 (stereo unspecified)	none
Cc1ccc(NC(=O)c2scc3c2CCCC3)cc1	DAX1 inh 4.6
O=C1CC[C@H](O)CCN1[C@H](CSc1ccccc1)Cc1ccccc1	none
CCCNC(=O)c1ccc(N2CCC3(CC2)CC(c2cccc(Br)c2)=NO3)c(NC(=O)c2ccc(Br)cc2)c1	HSF1 inhib -88.8 (no result: HSP90 inh)
Cc1cccc(C(=O)N2CCCC(c3nc(-c4ccc(C)o4)no3)C2)c1 (stereo unspecified)	HSF-1 act 60.5
O=C(NCC1CC1)c1csc(COCCO)n1	none (no result: AHR act, DAX1 inh, HSP90 inh, HSF-1 act, HSF1 inhib)
O=C(NC1CCCCC1)N(Cc1cc2cc3c(cc2[nH]c1=O)OCCO3)C1CCCCC1	DAX1 inh 4.8
CN(C)c1ccc(NC(=O)/C=C/c2ccccc2Cl)cc1	HSF-1 act 54
Clc1ccc(OCCn2ccnc2)c2ccccc12	AHR act 73.7
CCOC(=O)c1c(-c2ccccc2)cn2ccccc12	none
C=CCNC(=O)C(=O)NCCOc1ccccc1Cl	none
O=c1[nH][nH]c(-c2ccccc2O)c1C(C[N+](=O)[O-])c1ccccc1 (stereo unspecified)	HSF-1 act 228
COc1ccc(/C=C/C(=O)Nc2cc(C(F)(F)F)ccc2Cl)cc1	none
CC1CN(C2=NC(=O)/C(=C3/C(=O)N(Cc4ccc(F)cc4)c4ccccc43)S2)CC(C)O1 (stereo unspecified)	none
CC(=O)c1ccccc1OCC(O)Cn1ccnc1 (stereo unspecified)	none
Cc1ccccc1C(=O)NC1CCN(CC(=O)NCc2cccs2)CC1	DAX1 inh 5.2 (no result: HSF-1 act, HSF1 inhib)
O=C(CN1CCN(c2ccc(F)cc2)CC1)c1ccc2c(c1)OCO2	none
COc1ccc(S(=O)(=O)N2CCN(C(=O)c3ccc(C)o3)CC2)cc1	none

High-throughput results (PubChem BioAssay)
